Laboratory results: PubChem BioAssay (Tox21)
Records with an inconclusive call do not appear. A call without a number means that no potency is given here. The source made the active and inactive calls. Unless noted, calls come from the whole dose curve.

Assays:
[1] = Nuclear factor erythroid 2-related factor 2/antioxidant responsive element (Nrf2/ARE) small molecule agonists: qHTS cell viability counter screen in human keratinocytes (AID 1919968; active = well fitted curve in the direction sought with a large enough effect in the repeat runs; an effect the other way counts as inactive or inconclusive; note: nearly all actives have a fitted effect of over 55% in size)
Procedure, shortened: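 KeratinoSens cells (HaCaT keratinocytes stably carrying an ARE-luciferase reporter) were seeded at 1,500 cells/well and rested 5 h at 37 C/5% CO2. They were then exposed to compounds in DMSO for 23 h. Viability was read by CellTiter-Fluor fluorescence after 1 h.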

[2] = biological target: KiSS-1 receptor (Homo sapiens) (UniProt Q969F8); test: Human kisspeptin (KISS1R) small molecule agonists, calcium flux assay in KISS1R-HEK293 cells (AID 1920064; active = well fitted curve in the direction sought with a large enough effect in the repeat runs; an effect the other way counts as inactive or inconclusive)
Procedure, shortened: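 HEK293 cells stably expressing human KISS1R were plated 18 h at 37 °C, loaded with calcium dye for 1 h at 37 °C, then given compound by pin tool. Fluorescence (Ex/Em 480/540) was read kinetically for 3 min.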

[3] = G protein-coupled receptor (GPCR) small molecule agonists, calcium flux assay: HEK293 wild type cell line counter screen (AID 1920065)
Procedure, shortened: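 Cells were plated and cultured 18 h at 37 C/5% CO2, then loaded with calcium dye for 1 h at 37 C. Compounds in DMSO were pin-transferred in agonist mode, and fluorescence (Ex/Em 480/540) was read kinetically for 3 min at 1 s intervals.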

[4] = p53 small molecule agonists, cell-based qHTS assay with human liver microsomes (AID 1963577);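 note: p53 response element beta-lactamase reporter cells with liver microsomes plus NADPH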
Procedure, shortened: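 Metabolically competent format: test substances, human liver microsomes and NADPH (both 0.5 mg/mL final) incubated with p53RE-bla cells 16 h at 37 C. Beta-lactamase reporter signal then quantified by fluorescence.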

[5] = p53 small molecule agonists, cell-based qHTS assay with rat liver microsomes (AID 1963578)
Procedure, shortened: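 Each plate received p53RE-bla cells, then compound, then rat liver microsomes and NADPH (both 0.5 mg/mL final). Plates were held 16 h at 37 C, and beta-lactamase activity was detected with LiveBLAzer over 2 h.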

[6] = p53 small molecule agonists, cell-based qHTS assay with human liver microsomes: qHTS cell viability counter screen (AID 1963579); note: nearly all actives have a fitted effect of over 45% in size
Procedure, shortened: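 Tox21 library compounds, delivered from DMSO stocks, were tested on p53RE-bla cells together with 0.5 mg/mL human liver microsomes and 0.5 mg/mL NADPH (final) over 16 h at 37 C; CellTiter-Glo luminescence served as the cytotoxicity measure.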

[7] = p53 small molecule agonists, cell-based qHTS assay with rat liver microsomes: qHTS cell viability counter screen (AID 1963580); note: nearly all actives have a fitted effect of over 45% in size
Procedure, shortened: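 Viability is assessed in parallel with the p53 reporter read: HCT-116 p53RE-bla cells receive compounds plus rat microsomes and NADPH (0.5 mg/mL final apiece), incubate 16 h at 37 C, and then CellTiter-Glo luminescence is recorded.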

[8] = p53 small molecule agonists, cell-based qHTS assay (AID 1963582; active = well fitted activation curve with a large enough effect in the signal ratio in the repeat runs, not every such curve was filed as active; the % refers to the signal ratio)
Procedure, shortened: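 p53RE-bla beta-lactamase reporter cells rested 5 h at 37 C/5% CO2, then received compounds in DMSO by pin transfer and were incubated 16 h at 37 C. LiveBLAzer B/G FRET substrate was loaded for 2 h at room temperature before fluorescence reading.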

[9] = biological target: 5-hydroxytryptamine receptor 2A (Homo sapiens) (UniProt P28223); test: 5-hydroxytryptamine receptor 2A (HTR2A) small molecule antagonists, cell-based qHTS assay (AID 1963586); note: nearly all actives have a fitted effect of over 45% in size
Procedure, shortened: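 Antagonist-mode intracellular calcium assay: DOI (4 nM) added after 5 min compound pre-incubation at room temperature to dye-loaded HTR2A-CHO cells. Fluorescence followed for 3 min, sampled every second.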

[10] = cAMP Responsive Elements (CRE) small molecule antagonists, cell-based qHTS assay (AID 1963591; active = well fitted inhibition curve with a large enough effect in the signal ratio in the repeat runs, not every such curve was filed as active; the % refers to the signal ratio)
Procedure, shortened: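 CRE-bla HEK293T cells were plated 18 h at 37 °C/5% CO2, pinned with compound in DMSO, then stimulated with NKH477 at 0.25 uM final for 3 h. LiveBLAzer B/G FRET substrate was added and plates incubated 2 h at room temperature.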

[11] = biological target: Beta-2 adrenergic receptor (Homo sapiens) (UniProt P07550); test: Adrenergic beta2 receptor (ADRB2) small molecule antagonists, cell-based qHTS assay (AID 1963592); note: series mostly up to about 92 µM; nearly all actives have a fitted effect of over 50% in size
Procedure, shortened: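 Cells (CHO, stable ADRB2 overexpression) incubated 18-20hr at 37C; compounds added from DMSO; agonist mix (1nM isoproterenol, 100uM IBMX, 25uM Ro-20-1724) added; 0.5hr RT; d2-cAMP and anti-cAMP-cryptate added; 1hr RT; 665/615 nm read.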

[12] = biological target: Beta-2 adrenergic receptor (Homo sapiens) (UniProt P07550); test: Adrenergic beta2 receptor (ADRB2) small molecule agonists, cell-based qHTS assay (AID 1963593);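 note: CHO cells stably overexpressing human ADRB2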
Procedure, shortened: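 CHO cells stably over-expressing ADRB2 were plated overnight at 37C, then dosed with compounds plus a stimulation mix containing 100uM IBMX and 25uM Ro-20-1724 for 0.5hr at room temperature. cAMP was measured by HTRF competition, 1hr.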

[13] = biological target: D(2) dopamine receptor (Homo sapiens) (UniProt P14416); test: Dopamine D2 receptor (DRD2) small molecule agonists, cell-based qHTS assay (AID 1963594); note: nearly all actives have a fitted effect of over 35% in size; note: potency is the fitted concentration of half-maximal effect
Procedure, shortened: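 HEK293 cells stably expressing human DRD2, pre-treated with PDE inhibitor Ro20-1724 (0.1 mM final) and compound 10 min at room temperature, then stimulated with NKH477 (200nM […]) for 30 min. cAMP read by HTRF (665/620 nm).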

[14] = biological target: D(2) dopamine receptor (Homo sapiens) (UniProt P14416); test: Dopamine D2 receptor (DRD2) small molecule antagonists, cell-based qHTS assay (AID 1963595; active = well fitted inhibition curve with a large enough effect in the signal ratio in the repeat runs, with a control signal flat; the % refers to the signal ratio)
Procedure, shortened: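 Human DRD2 antagonist qHTS measuring cAMP by HTRF. The cells are exposed to compound for 10 min, then to NKH477 (200 nM) and quinpirole (12 nM) for 30 min at RT, with Ro20-1724 (0.1 mM) present throughout.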

[15] = p53 small molecule agonists, cell-based qHTS assay: qHTS cell viability counter screen (AID 1963581); note: nearly all actives have a fitted effect of over 45% in size
Procedure, shortened: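 p53RE-bla HCT-116 cells were exposed to compounds for 16 h at 37 C; after the beta-lactamase FRET read in the same wells, CellTiter-Glo was added and luminescence (intracellular ATP) read after 30 min at room temperature.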

[16] = biological target: 5-hydroxytryptamine receptor 2A (Homo sapiens) (UniProt P28223); test: 5-hydroxytryptamine receptor 2A (HTR2A) small molecule agonists, cell-based qHTS assay (AID 1963587); note: nearly all actives have a fitted effect of over 30% in size
Procedure, shortened: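 CHO cells stably expressing human HTR2A, plated 18 h, loaded with calcium dye 1 h at 37 C. Agonist mode: compounds added and intracellular calcium fluorescence recorded kinetically for 2 min at 1 sec intervals.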

[17] = biological target: Muscarinic acetylcholine receptor M1 (Homo sapiens) (UniProt P11229); test: Cholinergic receptor muscarinic 1 (CHRM1) small molecule antagonists, cell-based qHTS assay (AID 1963588); note: nearly all actives have a fitted effect of over 40% in size
Procedure, shortened: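 CHRM1-CHO calcium-flux assay, antagonist mode. Cells were seeded 18 h, dye-loaded 1 h at 37 C and given compound for 5 min at RT, then acetylcholine was added at 50nM. FDSS fluorescence was read 3 min; 15 concentrations, three runs.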

[18] = biological target: Muscarinic acetylcholine receptor M1 (Homo sapiens) (UniProt P11229); test: Cholinergic receptor muscarinic 1 (CHRM1) small molecule agonists, cell-based qHTS assay (AID 1963589); note: nearly all actives have a fitted effect of over 35% in size
Procedure, shortened: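 CHO cells stably expressing human CHRM1, seeded 18 h at 37 C/5% CO2, dye-loaded 1 h at 37 C, then given compound in agonist mode; intracellular calcium fluorescence read kinetically at 1 s intervals. Fifteen concentrations, three independent runs.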

[19] = cAMP Responsive Elements (CRE) small molecule agonists, cell-based qHTS assay (AID 1963590)
Procedure, shortened: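 CRE-bla HEK 293T cells in DMEM with 10% dialyzed FBS, NEAA, pyruvate and 25 mM HEPES were plated 18 h at 37 C/5% CO2, then exposed to compounds in DMSO for 3 h before LiveBLAzer B/G FRET substrate addition.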

[20] = biological target: Gonadotropin-releasing hormone receptor (Homo sapiens) (UniProt P30968); test: Human gonadotropin-releasing hormone receptor (GnRHR) small molecule agonists, calcium flux assay in GnRHR-HEK293 cells (AID 1920063); note: nearly all actives have a fitted effect of over 35% in size
Procedure, shortened: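 HEK293 cells stably expressing human GnRHR were plated 18 h at 37 °C, loaded with calcium dye 1 h at 37 °C, then given compound in agonist mode; fluorescence (Ex/Em 480/540) read kinetically for 3 min at 1 s intervals.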

Chain of Beta-2 adrenergic receptor (Homo sapiens) (P07550 whole entry, looked up): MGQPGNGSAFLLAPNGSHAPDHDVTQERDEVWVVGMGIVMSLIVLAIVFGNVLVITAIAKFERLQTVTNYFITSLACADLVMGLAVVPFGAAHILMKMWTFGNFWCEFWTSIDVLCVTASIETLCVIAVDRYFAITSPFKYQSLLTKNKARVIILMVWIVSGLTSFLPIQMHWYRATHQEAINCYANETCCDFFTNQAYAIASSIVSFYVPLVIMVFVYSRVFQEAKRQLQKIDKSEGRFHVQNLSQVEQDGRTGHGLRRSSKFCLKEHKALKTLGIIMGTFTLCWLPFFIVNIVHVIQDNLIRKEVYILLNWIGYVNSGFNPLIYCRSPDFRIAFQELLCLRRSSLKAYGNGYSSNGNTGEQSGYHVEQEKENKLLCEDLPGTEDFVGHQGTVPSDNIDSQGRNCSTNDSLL
Chain of D(2) dopamine receptor (Homo sapiens) (P14416 whole entry, looked up): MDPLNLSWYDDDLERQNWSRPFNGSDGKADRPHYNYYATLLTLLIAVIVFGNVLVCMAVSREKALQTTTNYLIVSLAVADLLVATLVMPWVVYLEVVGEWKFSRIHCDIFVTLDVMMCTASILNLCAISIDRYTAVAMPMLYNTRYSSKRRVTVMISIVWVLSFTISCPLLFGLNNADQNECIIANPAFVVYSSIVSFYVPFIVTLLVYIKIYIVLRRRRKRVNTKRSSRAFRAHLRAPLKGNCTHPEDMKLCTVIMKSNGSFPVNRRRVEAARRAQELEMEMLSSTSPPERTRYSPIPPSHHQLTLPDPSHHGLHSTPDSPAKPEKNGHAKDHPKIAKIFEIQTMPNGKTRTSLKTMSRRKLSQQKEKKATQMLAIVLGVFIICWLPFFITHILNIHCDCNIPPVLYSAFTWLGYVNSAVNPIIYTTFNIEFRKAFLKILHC
Chain of Muscarinic acetylcholine receptor M1 (Homo sapiens) (P11229 whole entry, looked up): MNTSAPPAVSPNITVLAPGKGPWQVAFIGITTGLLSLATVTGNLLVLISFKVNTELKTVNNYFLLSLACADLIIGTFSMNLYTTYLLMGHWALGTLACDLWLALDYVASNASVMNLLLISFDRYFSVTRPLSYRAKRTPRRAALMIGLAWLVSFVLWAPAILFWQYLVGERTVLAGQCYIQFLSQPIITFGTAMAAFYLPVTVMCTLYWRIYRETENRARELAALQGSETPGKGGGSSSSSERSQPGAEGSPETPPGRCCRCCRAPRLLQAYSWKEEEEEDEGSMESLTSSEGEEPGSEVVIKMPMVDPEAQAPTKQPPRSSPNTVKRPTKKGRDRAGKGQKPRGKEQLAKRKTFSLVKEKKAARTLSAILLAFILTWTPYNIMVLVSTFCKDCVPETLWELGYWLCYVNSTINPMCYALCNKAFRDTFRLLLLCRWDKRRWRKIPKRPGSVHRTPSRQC
Chain of KiSS-1 receptor (Homo sapiens) (Q969F8 whole entry, looked up): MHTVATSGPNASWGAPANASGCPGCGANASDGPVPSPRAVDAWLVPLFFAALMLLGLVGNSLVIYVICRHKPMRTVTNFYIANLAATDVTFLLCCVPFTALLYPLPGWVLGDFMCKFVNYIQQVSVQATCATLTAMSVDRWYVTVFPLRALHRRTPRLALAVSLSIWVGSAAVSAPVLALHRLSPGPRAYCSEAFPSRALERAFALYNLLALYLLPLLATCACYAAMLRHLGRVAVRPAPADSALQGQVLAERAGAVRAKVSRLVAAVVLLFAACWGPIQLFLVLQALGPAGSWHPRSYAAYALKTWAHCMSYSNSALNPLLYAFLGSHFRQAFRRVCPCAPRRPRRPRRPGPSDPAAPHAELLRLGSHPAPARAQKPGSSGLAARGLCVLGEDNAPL
Chain of 5-hydroxytryptamine receptor 2A (Homo sapiens) (P28223 whole entry, looked up): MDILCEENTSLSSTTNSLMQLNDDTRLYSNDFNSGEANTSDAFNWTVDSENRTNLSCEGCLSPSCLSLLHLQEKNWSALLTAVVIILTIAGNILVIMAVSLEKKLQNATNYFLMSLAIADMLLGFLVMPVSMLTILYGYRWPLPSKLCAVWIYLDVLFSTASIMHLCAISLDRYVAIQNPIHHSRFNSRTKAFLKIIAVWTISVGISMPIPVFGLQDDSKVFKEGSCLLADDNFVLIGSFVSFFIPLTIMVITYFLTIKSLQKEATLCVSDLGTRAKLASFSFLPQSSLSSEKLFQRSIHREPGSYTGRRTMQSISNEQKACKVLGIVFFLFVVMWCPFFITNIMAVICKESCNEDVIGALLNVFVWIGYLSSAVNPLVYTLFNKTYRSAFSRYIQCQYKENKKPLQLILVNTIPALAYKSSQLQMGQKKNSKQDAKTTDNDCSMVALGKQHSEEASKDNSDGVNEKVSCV
Chain of Gonadotropin-releasing hormone receptor (Homo sapiens) (P30968 whole entry, looked up): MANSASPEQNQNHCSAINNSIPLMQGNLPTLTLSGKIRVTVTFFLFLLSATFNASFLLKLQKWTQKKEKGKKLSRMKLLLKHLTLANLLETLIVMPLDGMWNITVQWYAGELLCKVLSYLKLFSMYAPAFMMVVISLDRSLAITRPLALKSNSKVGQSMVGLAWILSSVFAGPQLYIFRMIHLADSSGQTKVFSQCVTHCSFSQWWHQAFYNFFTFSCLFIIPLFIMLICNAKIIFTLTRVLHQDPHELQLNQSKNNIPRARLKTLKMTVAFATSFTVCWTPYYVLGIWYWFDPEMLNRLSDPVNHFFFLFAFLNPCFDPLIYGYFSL

Structure (SMILES) | Potency [1] | outcome [2] | outcome [3] | Potency [4] | Potency [5] | Potency [6] | Potency [7] | Potency [8] | Potency [9] | Potency [10] | Potency [11] | Potency [12] | Potency [13] | Potency [14] | Potency [15] | Potency [16] | Potency [17] | Potency [18] | Potency [19] | Potency [20]
Cc1ccc2oc(CN(Cc3ccccc3)C(=O)Nc3c(F)cc(F)cc3F)c(-c3ccc(Cl)cc3)c2c1 | inactive | inactive | inactive | inactive | inactive | inactive | inactive | inactive | inactive | inactive | inactive | inactive | inactive | inactive |  |  |  |  |  | 
C/C=C(/C(=C/C)c1ccc(OC(C)=O)cc1)c1ccc(OC(C)=O)cc1 | inactive | inactive | inactive | inactive | inactive | inactive | inactive |  |  |  | inactive |  | inactive | inactive | inactive | inactive | inactive | inactive | inactive | 
OCCN1C[C@H](O)[C@@H](O)[C@H](O)[C@H]1CO | inactive | inactive | inactive | inactive | inactive | inactive | inactive | inactive | inactive | inactive | inactive | inactive | inactive | inactive |  | inactive | inactive | inactive | inactive | 
C[C@H]1C[C@H]2[C@@H]3CCC4=CC(=O)C=C[C@]4(C)[C@H]3C(=O)C[C@]2(C)[C@@]1(O)C(=O)CO | inactive | inactive | inactive | inactive | inactive | inactive | inactive |  |  | inactive | inactive |  | inactive | inactive | inactive | inactive | inactive | inactive | inactive | 
NS(=O)(=O)c1cc2c(cc1C(F)(F)F)NCNS2(=O)=O | inactive | inactive | inactive | inactive | inactive | inactive | inactive |  | inactive | inactive | inactive |  | inactive | inactive | inactive | inactive | inactive | inactive | inactive | 
Cn1c(=O)c2c(ncn2CC(O)CO)n(C)c1=O (configuration not stated) | inactive | inactive | inactive | inactive | inactive | inactive | inactive | inactive |  | inactive | inactive |  | inactive | inactive | inactive |  |  |  | inactive | 
OCC(CO)n1cnc(-c2ccc(F)cc2)c1-c1ccnc(Oc2ccccc2)n1 | inactive | inactive | inactive | inactive | inactive | inactive | inactive | inactive | inactive |  | inactive | inactive | inactive | inactive |  | inactive | inactive | inactive |  | 
CN1C[C@H](C(=O)N[C@]2(C)O[C@@]3(O)[C@@H]4CCCN4C(=O)[C@H](Cc4ccccc4)N3C2=O)C[C@@H]2c3cccc4[nH]cc(c34)C[C@H]21 | inactive | inactive | inactive | inactive | inactive | inactive | inactive | inactive |  |  |  |  | 22 nM (active) |  | inactive |  |  |  |  | 
CN(C)CC/C=C1/c2ccccc2COc2ccc(CC(=O)O)cc21 | inactive | inactive | inactive | inactive | inactive | inactive | inactive | inactive |  | inactive | inactive |  | inactive | inactive | inactive | inactive |  | inactive | inactive | 
C=C(C)C1CC=C(C)C(O)C1 (configuration not stated) | inactive | inactive | inactive | inactive | inactive | inactive | inactive | inactive |  | inactive |  |  | inactive | inactive | inactive | inactive | inactive | inactive | inactive | 
CCOC(=O)CC1(C)OCC(C)O1 (configuration not stated) | inactive | inactive | inactive | inactive | inactive | inactive | inactive | inactive | inactive |  | inactive | inactive | inactive | inactive |  | inactive | inactive | inactive | inactive | 
CCOC(=O)C(=O)CCCCCCl | inactive | inactive | inactive | inactive | inactive | inactive | inactive |  |  | inactive |  |  |  | inactive | inactive | inactive | inactive | inactive | inactive | 
CN(C)Cc1ccccc1 | inactive | inactive | inactive | inactive | inactive | inactive | inactive | inactive | inactive | inactive | inactive | inactive | inactive | inactive |  | inactive | inactive | inactive |  | 
CCCCCCCCSCc1cc(C)c(O)c(CSCCCCCCCC)c1 | inactive | inactive | inactive | inactive | inactive | inactive | inactive |  | inactive | inactive | inactive | inactive | inactive | inactive | inactive |  | inactive | inactive |  | 
COc1cc(C)ccc1O | inactive | inactive | inactive | inactive | inactive | inactive | inactive | inactive | inactive |  | inactive |  | inactive | inactive | inactive | inactive | inactive | inactive | inactive | inactive
O=c1cc[nH]cc1 | inactive | inactive | inactive | inactive | inactive | inactive | inactive | inactive | inactive | inactive | inactive |  | inactive | inactive | inactive | inactive | inactive | inactive |  | inactive
